# Reference: the supplement of paper PMC12282887
# ± gives the standard deviation of the averaged measurements.
# Key:
# Assay in all cases: promoter activity interaction Z-score (Lux/OD deviation from empty-vector control); higher = stronger promoter induction by the compound
# [1] = system: E. coli BW25113 tolCp lux reporter
# Method in brief: (§1)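 E. coli BW25113 (wild type or marA, soxS or rob deletion) carrying low-copy luxCDABE promoter reporters grew in 40 µl LB Lennox in 384-well plates at 37°C. Each compound was tested at four 1:2 dilutions in biological duplicates. OD600 and luminescence were read every 30 min for 12 h. Areas were taken over 0–8 h (wild type) or 1–9 h (mutants), and wells below 10% of median growth area were removed. The score is the Z-transformed residual of growth-normalised luminescence fitted against the empty-vector control.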
# [2] = system: E. coli BW25113 acrABp lux reporter
# Method in brief: as §1
# [3] = system: E. coli BW25113 micFp lux reporter
# Method in brief: as §1
# [4] = system: E. coli BW25113 ompFp lux reporter
# Method in brief: as §1
# [5] = system: E. coli BW25113 robp lux reporter
# Method in brief: as §1
# [6] = system: E. coli BW25113 soxSp lux reporter
# Method in brief: as §1
# [7] = 12.9 µg/ml, genetic background: wild type
# [8] = 12.9 µg/ml, genetic background: ΔmarA
# [9] = 12.9 µg/ml, genetic background: Δrob
# [10] = 12.9 µg/ml, genetic background: ΔsoxS
# [11] = 25.8 µg/ml, genetic background: wild type
# [12] = 25.8 µg/ml, genetic background: ΔmarA
# [13] = 25.8 µg/ml, genetic background: Δrob
# [14] = 25.8 µg/ml, genetic background: ΔsoxS
# [15] = 51.6 µg/ml, genetic background: wild type
# [16] = 51.6 µg/ml, genetic background: ΔmarA
# [17] = 51.6 µg/ml, genetic background: Δrob
# [18] = 51.6 µg/ml, genetic background: ΔsoxS
# [19] = 103.1 µg/ml, genetic background: wild type
# [20] = 103.1 µg/ml, genetic background: ΔmarA
# [21] = 103.1 µg/ml, genetic background: Δrob
# [22] = 103.1 µg/ml, genetic background: ΔsoxS
smiles,measurement,setting,value
O=C(/C=C/C=C/c1ccc2c(c1)OCO2)N1CCCCC1 [Piperine],promoter activity interaction Z-score,"[1]; 71.3 µg/ml, genetic background: Δrob",-0.0523 ± 0.77
same,promoter activity interaction Z-score,"[1]; 71.3 µg/ml, genetic background: ΔsoxS",0.108 ± 1.1
same,promoter activity interaction Z-score,"[1]; 142.7 µg/ml, genetic background: wild type",0.274 ± 0.22
same,promoter activity interaction Z-score,"[1]; 142.7 µg/ml, genetic background: ΔmarA",0.331 ± 2.3
same,promoter activity interaction Z-score,"[1]; 142.7 µg/ml, genetic background: Δrob",-0.437 ± 0.62
same,promoter activity interaction Z-score,"[1]; 142.7 µg/ml, genetic background: ΔsoxS",-0.524 ± 0.86
CC(C)Cc1ccc(C(C)C(=O)O)cc1 (configuration not stated) [Ibuprofen],promoter activity interaction Z-score,[2]; [7],0.434 ± 0.3
same,promoter activity interaction Z-score,[2]; [8],-0.569 ± 0.69
same,promoter activity interaction Z-score,[2]; [9],0.0303 ± 0.11
same,promoter activity interaction Z-score,[2]; [10],0.455 ± 0.63
same,promoter activity interaction Z-score,[2]; [11],0.485 ± 0.088
same,promoter activity interaction Z-score,[2]; [12],0.667 ± 0.1
same,promoter activity interaction Z-score,[2]; [13],-0.156 ± 0.0041
same,promoter activity interaction Z-score,[2]; [14],-0.0442 ± 0.022
same,promoter activity interaction Z-score,[2]; [15],0.366 ± 0.24
same,promoter activity interaction Z-score,[2]; [16],-0.62 ± 0.53
same,promoter activity interaction Z-score,[2]; [17],0.236 ± 0.13
same,promoter activity interaction Z-score,[2]; [18],0.0533 ± 0.45
same,promoter activity interaction Z-score,[2]; [19],0.11 ± 0.073
same,promoter activity interaction Z-score,[2]; [20],2.18 ± 0.32
same,promoter activity interaction Z-score,[2]; [21],-0.393 ± 0.093
same,promoter activity interaction Z-score,[2]; [22],-0.205 ± 0.13
same,promoter activity interaction Z-score,[3]; [7],0.145 ± 0.18
same,promoter activity interaction Z-score,[3]; [8],-0.00146 ± 0.055
same,promoter activity interaction Z-score,[3]; [9],-0.209 ± 0.0032
same,promoter activity interaction Z-score,[3]; [10],0.214 ± 0.16
same,promoter activity interaction Z-score,[3]; [11],0.384 ± 0.26
same,promoter activity interaction Z-score,[3]; [12],0.0835 ± 0.1
same,promoter activity interaction Z-score,[3]; [13],-0.0551 ± 0.11
same,promoter activity interaction Z-score,[3]; [14],0.0794 ± 0.022
same,promoter activity interaction Z-score,[3]; [15],-0.0155 ± 0.081
same,promoter activity interaction Z-score,[3]; [16],0.0304 ± 0.18
same,promoter activity interaction Z-score,[3]; [17],-0.00979 ± 0.056
same,promoter activity interaction Z-score,[3]; [18],0.259 ± 0.28
same,promoter activity interaction Z-score,[3]; [19],0.239 ± 0.31
same,promoter activity interaction Z-score,[3]; [20],-0.0514 ± 0.092
same,promoter activity interaction Z-score,[3]; [21],-0.0741 ± 0.16
same,promoter activity interaction Z-score,[3]; [22],0.193 ± 0.12
same,promoter activity interaction Z-score,[4]; [7],0.335 ± 0.31
same,promoter activity interaction Z-score,[4]; [8],0.335 ± 0.075
same,promoter activity interaction Z-score,[4]; [9],-0.132 ± 0.56
same,promoter activity interaction Z-score,[4]; [10],0.513 ± 0.44
same,promoter activity interaction Z-score,[4]; [11],0.726 ± 0.49
same,promoter activity interaction Z-score,[4]; [12],1.13 ± 1.1
same,promoter activity interaction Z-score,[4]; [13],0.704 ± 0.75
same,promoter activity interaction Z-score,[4]; [14],-0.184 ± 0.45
same,promoter activity interaction Z-score,[4]; [15],0.353 ± 0.34
same,promoter activity interaction Z-score,[4]; [16],0.469 ± 0.28
same,promoter activity interaction Z-score,[4]; [17],0.418 ± 0.24
same,promoter activity interaction Z-score,[4]; [18],0.0995 ± 0.085
same,promoter activity interaction Z-score,[4]; [19],0.349 ± 0.46
same,promoter activity interaction Z-score,[4]; [20],1.78 ± 0.81
same,promoter activity interaction Z-score,[4]; [21],0.954 ± 1.3
same,promoter activity interaction Z-score,[4]; [22],-0.0643 ± 0.52
same,promoter activity interaction Z-score,[5]; [7],0.839 ± 0.9
same,promoter activity interaction Z-score,[5]; [8],0.214 ± 0.091
same,promoter activity interaction Z-score,[5]; [9],0.6 ± 0.66
same,promoter activity interaction Z-score,[5]; [10],0.59 ± 0.11
same,promoter activity interaction Z-score,[5]; [11],1.19 ± 0.31
same,promoter activity interaction Z-score,[5]; [12],2.36 ± 0.11
same,promoter activity interaction Z-score,[5]; [13],0.557 ± 0.45
same,promoter activity interaction Z-score,[5]; [14],-0.577 ± 0.45
same,promoter activity interaction Z-score,[5]; [15],0.25 ± 0.22
same,promoter activity interaction Z-score,[5]; [16],-0.675 ± 0.18
same,promoter activity interaction Z-score,[5]; [17],0.24 ± 0.11
same,promoter activity interaction Z-score,[5]; [18],-0.0538 ± 0.089
same,promoter activity interaction Z-score,[5]; [19],0.337 ± 0.38
same,promoter activity interaction Z-score,[5]; [20],0.9946 ± 0.0074
same,promoter activity interaction Z-score,[5]; [21],0.346 ± 0.75
same,promoter activity interaction Z-score,[5]; [22],0.183 ± 1.1
same,promoter activity interaction Z-score,[6]; [7],0.233 ± 0.39
same,promoter activity interaction Z-score,[6]; [8],-0.0514 ± 0.082
same,promoter activity interaction Z-score,[6]; [9],-0.201 ± 0.088
same,promoter activity interaction Z-score,[6]; [10],0.159 ± 0.065
same,promoter activity interaction Z-score,[6]; [11],0.503 ± 0.48
same,promoter activity interaction Z-score,[6]; [12],0.0892 ± 0.08
same,promoter activity interaction Z-score,[6]; [13],-0.0188 ± 0.046
same,promoter activity interaction Z-score,[6]; [14],-0.109 ± 0.058
same,promoter activity interaction Z-score,[6]; [15],0.0184 ± 0.19
same,promoter activity interaction Z-score,[6]; [16],-0.0994 ± 0.11
same,promoter activity interaction Z-score,[6]; [17],0.111 ± 0.19
same,promoter activity interaction Z-score,[6]; [18],-0.0346 ± 0.014
same,promoter activity interaction Z-score,[6]; [19],-0.0139 ± 0.16
same,promoter activity interaction Z-score,[6]; [20],-0.0609 ± 0.081
same,promoter activity interaction Z-score,[6]; [21],-0.164 ± 0.23
same,promoter activity interaction Z-score,[6]; [22],-0.245 ± 0.15
same,promoter activity interaction Z-score,[1]; [7],-0.813 ± 0.87
same,promoter activity interaction Z-score,[1]; [8],0.0288 ± 1.6
same,promoter activity interaction Z-score,[1]; [9],-0.78 ± 0.64
same,promoter activity interaction Z-score,[1]; [10],-0.147 ± 0.44
same,promoter activity interaction Z-score,[1]; [11],0.563 ± 0.048
same,promoter activity interaction Z-score,[1]; [12],0.78 ± 1.2
same,promoter activity interaction Z-score,[1]; [13],-0.284 ± 1.6
same,promoter activity interaction Z-score,[1]; [14],-0.361 ± 0.24
same,promoter activity interaction Z-score,[1]; [15],-0.451 ± 0.093
same,promoter activity interaction Z-score,[1]; [16],-0.139 ± 0.2
same,promoter activity interaction Z-score,[1]; [17],0.442 ± 1.5
same,promoter activity interaction Z-score,[1]; [18],-0.22 ± 0.31
same,promoter activity interaction Z-score,[1]; [19],0.199 ± 1.1
same,promoter activity interaction Z-score,[1]; [20],0.757 ± 1.8
same,promoter activity interaction Z-score,[1]; [21],-0.377 ± 0.11
same,promoter activity interaction Z-score,[1]; [22],-0.341 ± 0.63
